Among the data in PubChem BioAssay AID504847 (National Center for Advancing Translational Sciences (NCATS), 2011) are Potency and max response, negative = inhibition values, retold here.

Structures are written as SMILES. Out of some 400,000 compounds screened, about 3,700 (0.93%) were called active. Not shown: some 3% with an inconclusive outcome. Shown is part of a subset that was picked to be rich in actives. Unmarked numbers belong to inactive results. The call rests on the fitted dose curve; in most records, active means well fitted inhibition curve with a large enough effect; inconclusive means small, poorly fitted or top-dose-only effect, or another doubt; inactive means no such curve, though single readings can be large or run the other way.
On the % scale 0 is the no-effect control and ±100 the full control effect; potency means the concentration at half of the fitted maximal effect.

Chain of Vitamin D3 receptor (Homo sapiens) (P11473 whole entry, looked up): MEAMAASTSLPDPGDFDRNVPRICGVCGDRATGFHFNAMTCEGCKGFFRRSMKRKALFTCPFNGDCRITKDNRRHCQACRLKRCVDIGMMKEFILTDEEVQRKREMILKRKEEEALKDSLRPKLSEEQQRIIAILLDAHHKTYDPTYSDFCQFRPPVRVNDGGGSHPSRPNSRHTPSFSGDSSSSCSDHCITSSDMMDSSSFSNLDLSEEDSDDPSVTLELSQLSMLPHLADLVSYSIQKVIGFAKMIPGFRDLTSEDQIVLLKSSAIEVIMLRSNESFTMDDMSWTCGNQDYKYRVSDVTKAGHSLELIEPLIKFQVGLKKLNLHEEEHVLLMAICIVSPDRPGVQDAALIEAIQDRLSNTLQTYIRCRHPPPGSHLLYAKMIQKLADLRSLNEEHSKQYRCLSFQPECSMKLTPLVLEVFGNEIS

This assay addresses Vitamin D3 receptor (Homo sapiens) (UniProt P11473). Briefly: Inhibitors of the vitamin D receptor (VDR): qHTS. The note with it: VDR-SRC2-3 peptide fluorescence polarization, 2 h; max response, negative = inhibition: active compounds read low. In short, it runs like this:
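The screen uses fluorescence polarization to detect compounds that interfere with recruitment of the SRC2-3 coactivator peptide to VDR; plates are read after 2 h at room temperature.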
A general note: Quantitative high-throughput screening tests each substance at several concentrations.
With `Cc1cc(C)cc(Oc2nc3c(C)cccn3c(=O)c2/C=C(\C#N)C(=O)NC2CCS(=O)(=O)C2)c1` (configuration not stated), the Potency was 20 µM (active). Consider `COc1ccccc1OCC(=O)Nc1nnc2n1CCS2`, for which the max response, negative = inhibition was -3.73%. On to `CCN(CCCNC(=O)c1ccc2c(c1)NC(=O)CN2C)c1cccc(C)c1`, for which the Potency was 79.4 µM (active).

Take `O=S(=O)(c1cccc(C(F)(F)F)c1)N1CCN(c2nc(-c3cccs3)nc3ccccc23)CC1`: the max response, negative = inhibition is 3.96%.

As to `CC(C)(C)c1ccc(S(=O)(=O)Nc2ccc(O)c(Sc3nc4ccccc4s3)c2)cc1`, the max response, negative = inhibition is -10.5%. Consider `Cc1cccc(OCCSc2nc3ccc(NC(=O)COc4ccccc4C)cc3s2)c1`, for which the max response, negative = inhibition was 4.41%. As to `CC(C)c1ccc(C2CC(=O)N3CN(C4CCCCC4)CSC3=C2C#N)cc1` (configuration not stated), the Potency is 14.1 µM (active). As to `O=c1[nH]c(SCc2cccc(F)c2)nc2ccccc12`, the max response, negative = inhibition is -6.23%. For `CC(C)CC(=O)NC(=S)Nc1cc(C(=O)O)ccc1Cl`, the max response, negative = inhibition is -4.96%.

For the compound `Cc1ccc(C(=O)Nc2c(C(=O)NC(C)(C)C)oc3ccccc23)cc1`, the max response, negative = inhibition was 12.7%. For `Cc1cccc(N2CCN(C(=O)CCn3c(=O)c4cccn4c4cccnc43)CC2C)c1` (configuration not stated), the max response, negative = inhibition is -1.09%. With `CCN1C(=O)c2ccccc2Sc2ccc(NC(=O)Cc3ccc(OC)cc3)cc21`, the max response, negative = inhibition was 7.46%. Take `CCc1cc2c(cc3c(=O)n(CC(=O)NCCc4ccc(OC)c(OC)c4)ncn32)s1`: the max response, negative = inhibition is 14.2%. The same measure, in the same setting: the same measure for `COC(=O)c1ccc(Cn2c(SCC(=O)N(C)c3ccccc3)nc3ccccc32)cc1`: 14.3%; for `COc1cc(C(=O)N2CCN(C(=O)COc3cccc(C)c3)CC2)cc(OC)c1OC`: -6.68%. Regarding `O=C(Nc1c(C(=O)N2CCN(c3ccc(F)cc3)CC2)oc2ccccc12)c1ccco1`, the max response, negative = inhibition was -2.38%. Turning to `Cc1oc(-c2ccccc2)nc1Cn1c(SCc2cccc(C(F)(F)F)c2)nc2cccnc21`, the max response, negative = inhibition is 2.78%. In the case of `CC1CCN(C(=S)c2cccc([N+](=O)[O-])c2)CC1`, the max response, negative = inhibition was 9.7%.

Turning to `O=C(NC1CC(=O)N(c2ccc(F)cc2)C1)C1CCCCC1` (configuration not stated), the max response, negative = inhibition was -2.82%. As for `CN(Cc1ccccc1)C(=O)c1cc2c(=O)n(C)c3ccccc3c2s1`, the max response, negative = inhibition was -5.87%. On the same count and under the same terms, the same measure for `Cc1ccc(-n2c(=O)c3cccnc3n2CC(=O)Nc2ccccc2C(F)(F)F)cc1C`: 10.3%; for `COc1ccc(Cl)cc1NC(=O)c1sc2nc3c(cc2c1N)CN(C)CC3`: -1.58%; for `Cc1nnc(Sc2nc3c(c(=O)[nH]c(=O)n3C)n2Cc2ccccc2)s1`: -19.6%.

In the case of `COc1ccc(NC(=O)CSc2nc3ccccc3n2CC(=O)N2CCCCC2C)cc1` (configuration not stated), the max response, negative = inhibition is -0.157%. With `CCC1CCCCN1Cc1c(O)ccc2c(=O)c(Oc3ccccc3Cl)c(C(F)(F)F)oc12` (configuration not stated), the max response, negative = inhibition is -11.4%. On to `COc1ccc(N=Nc2c(-c3ccc(OC)cc3)[nH]oc2=O)cc1`, for which the max response, negative = inhibition is -12%. Still for that read-out and setting: under `COc1ccc(CNC(=O)C2CCN(C(=O)c3ccco3)CC2)cc1` stands 3.03%.

In the case of `CCCCS(=O)(=O)c1oc(-c2cccs2)nc1S(=O)(=O)c1ccccc1`, the Potency is 10 µM (active). With `CCOC(=O)c1c(C)oc2nc(C)nc(N3CCN(c4ccc(OC)cc4)CC3)c12`, the max response, negative = inhibition is 5.63%.

For the compound `Cc1ccccc1-c1nc(CS(=O)(=O)CC(=O)Nc2cc(Cl)cc(Cl)c2)c(C)o1`, the max response, negative = inhibition was 13%. For the compound `COc1ccccc1CNC(=O)c1ccc(-n2c(C)cc3c2CCCC3)cc1`, the max response, negative = inhibition was 13.6%. The same measure, in the same setting: under `COc1ccc(Cn2c(=O)[nH]c3cc(C(=O)N4CCN(C(=O)c5ccco5)CC4)ccc3c2=O)cc1` stands -6.06%; under `Cc1ccc(-c2nc(SCc3ccc(Br)cc3)n3[nH]c(=O)cc3n2)cc1`, 16.1%. With `Cc1nn(CC(=O)N2CCN(c3cccc(C(F)(F)F)c3)CC2)c(=O)c2cc3sccc3n12`, the max response, negative = inhibition is -6.46%. Consider `CCCn1c2ccccc2c2cnn(CC(=O)NCCCOC(C)C)c(=O)c21`, for which the max response, negative = inhibition is 4.17%. Same read-out and setting: the same measure for `CCn1cc(C(=O)NCc2ccc(C)cc2)c(=O)c2cc(S(=O)(=O)N3CCc4ccccc4C3)ccc21`: -10.3%. Regarding `Cc1ccccc1NC(=O)c1c(NC(=O)c2ccccc2F)sc2c1CCC(C)C2` (configuration not stated), the max response, negative = inhibition was -12.5%.

As to `O=C(c1ccco1)N1CCC2(CC1)CN(c1ncccn1)C2`, the max response, negative = inhibition was -6.75%. On to `Oc1ccccc1N1CCN(c2ncnc3sc(-c4ccccc4)cc23)CC1`, for which the Potency was 22.4 µM (active). Consider `CCN1C(=O)c2ccccc2S(=O)c2ccc(C(=O)NCc3ccc(F)cc3)cc21` (configuration not stated), for which the max response, negative = inhibition is -17%. For the compound `O=C(NC1=CC(=O)c2ccccc2C1=O)c1ccccc1`, the Potency is 11.2 µM (active).

In the case of `CCOc1ccc(-c2cc3nc(C4CCN(C(=O)OC(C)(C)C)CC4)c(C(=O)Nc4ccc(C(=O)OC)cc4)cn3n2)cc1`, the max response, negative = inhibition is -12.8%. For `CC1=NN(c2ccc(Cl)c(C(=O)O)c2)C(=O)/C1=C/c1ccc(-c2ccccc2[N+](=O)[O-])o1`, the Potency was 50.1 µM (active). On to `N#CC1=C(N)Oc2[nH]c(=S)[nH]c(=O)c2C12C(=O)Nc1ccccc12` (configuration not stated), for which the Potency is 44.7 µM (active). For `CCOC(=O)/C=C/c1ccc(C(F)(F)F)cc1S(=O)(=O)NC(C)(C)C`, the Potency was 79.4 µM (active). Take `OCC(CO)NC1C[C@](O)(CO)[C@@H](O)[C@H](O)[C@H]1O` (some centres not stated): the max response, negative = inhibition is 1.5%. Turning to `CCOC(=O)c1cc2c(=O)n3ccccc3nc2n(CC2CCCO2)c1=NC(=O)c1ccc(C(C)(C)C)cc1` (configuration not stated), the max response, negative = inhibition was -4.97%. For the compound `CCOc1cc(C(=S)N2CCOCC2)ccc1OS(=O)(=O)c1ccc(Br)cc1`, the max response, negative = inhibition is -11.5%. Consider `CCC(CC)c1nnc(NC(=O)C2CCN(C(=O)c3ccco3)CC2)s1`, for which the Potency is 89.1 µM (active). As to `O=[N+]([O-])c1c(NCCO)cc(Sc2nc3ccccc3s2)c2nonc12`, the Potency was 14.1 µM (active). As for `O=C(Nc1ccccc1-c1nnn(CC(=O)N2CCN(c3ccccc3)CC2)n1)c1cccs1`, the max response, negative = inhibition is -0.102%. Consider `CCOC(=O)c1ccc(N2C(=O)c3n[nH]c(-c4ccco4)c3C2c2ccc(O)cc2)cc1` (configuration not stated), for which the max response, negative = inhibition was -8.24%.

In the case of `CC(C)(C)NC(=O)NC(=O)COC(=O)C1c2ccccc2Oc2ccccc21`, the max response, negative = inhibition was -16.6%. Take `C=CCOc1ccc(/C=N/NC(=O)C(C)Sc2ccccn2)cc1OCC` (configuration not stated): the max response, negative = inhibition was -3.04%. With `CC1(C)OC2CO[C@]3(COS(N)(=O)=O)OC(C)(C)OC3C2O1` (some centres not stated), the max response, negative = inhibition is -14.1%. Consider `COc1ccc(Cl)cc1NC(=O)C(C)Sc1nc2c(c(=O)[nH]1)CCCC2` (configuration not stated), for which the max response, negative = inhibition is 5.96%. The same measure, in the same setting: under `Cc1ccc(O)c(NC(=O)c2cc(-c3ccc(F)cc3)no2)c1` stands 12%.
